# Results taken from PubChem BioAssay AID1159580 (chemical genetic matrix, 2015).
# The whole screen tested about 5,500 compounds, of which about 2,000 (36%) were called active. About 18% were inconclusive and are not listed. Some of the results follow. Values without a mark were called inactive. Cut-off read from the data, not from the text of the source: active = normalized growth mostly below about 0.91 (no sharp cut-off); inconclusive = no clear call, values can overlap the other calls; inactive = mostly above about 0.92.
# Assay: chemical genetic growth profiling, strain panel (AID 1159580);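 note: tested at 20 µM; growth read once vehicle control cultures reached saturation at 30 °C; 1 = growth at the plate median or of vehicle wells; lower values mean less growth of the strain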
# Details: growth OD
compound,measurement,setting,value
CC(=O)Oc1ccc(O)cc1,normalized growth,"S. cerevisiae deletion strains, locus YJL187C, strain SWE1, hits give low values",0.978
same,normalized growth,"S. cerevisiae deletion strains, locus YJR043C, strain POL32, hits give low values",0.929
same,normalized growth,"S. cerevisiae deletion strains, locus YJR075W, strain HOC1, hits give low values",0.955
same,normalized growth,"S. cerevisiae deletion strains, locus YKL009W, strain mrt4, hits give low values",1.02
same,normalized growth,"S. cerevisiae deletion strains, locus YKL068W, hits give low values",1.01
same,normalized growth,"S. cerevisiae deletion strains, locus YKL085W, strain MDH1 (second series), hits give low values",1.04
same,normalized growth,"S. cerevisiae deletion strains, locus YKL085W, strain MDH1, hits give low values",1.04
same,normalized growth,"S. cerevisiae deletion strains, locus YKL160W, strain elf1, hits give low values",0.995
same,normalized growth,"S. cerevisiae deletion strains, locus YKR001C, strain vps1, hits give low values",0.945
same,normalized growth,"S. cerevisiae deletion strains, locus YKR026C, strain gcn3, hits give low values",0.979
same,normalized growth,"S. cerevisiae deletion strains, locus YKR091W, strain srl3, hits give low values",0.985
same,normalized growth,"S. cerevisiae deletion strains, locus YLL001W, strain dnm1, hits give low values",0.994
same,normalized growth,"S. cerevisiae deletion strains, locus YLL026W, hits give low values",0.987
same,normalized growth,"S. cerevisiae deletion strains, locus YLL041C, strain sdh2, hits give low values",0.99
same,normalized growth,"S. cerevisiae deletion strains, locus YLR027C, strain aat2, hits give low values",0.993
same,normalized growth,"S. cerevisiae deletion strains, locus YLR039C, strain RIC1, hits give low values",1.05
same,normalized growth,"S. cerevisiae deletion strains, locus YLR058C, strain SHM2, hits give low values",0.991
same,normalized growth,"S. cerevisiae deletion strains, locus YLR102C, strain apc9, hits give low values",1.02
same,normalized growth,"S. cerevisiae deletion strains, locus YLR221C, strain rsa3, hits give low values",0.959
same,normalized growth,"S. cerevisiae deletion strains, locus YLR258W, strain gsy2, hits give low values",0.989
same,normalized growth,"S. cerevisiae deletion strains, locus YLR262C, strain YPT6 (second series), hits give low values",0.996
same,normalized growth,"S. cerevisiae deletion strains, locus YLR262C, strain YPT6, hits give low values",0.926
same,normalized growth,"S. cerevisiae deletion strains, locus YLR268W, strain sec22, hits give low values",0.977
same,normalized growth,"S. cerevisiae deletion strains, locus YLR320W, strain mms22, hits give low values",0.923
same,normalized growth,"S. cerevisiae deletion strains, locus YLR330W, strain CHS5, hits give low values",0.914 (active)
same,normalized growth,"S. cerevisiae deletion strains, locus YLR342W, strain FKS1 (second series), hits give low values",0.819
same,normalized growth,"S. cerevisiae deletion strains, locus YLR342W, strain FKS1, hits give low values",0.979
same,normalized growth,"S. cerevisiae deletion strains, locus YLR357W, strain rsc2, hits give low values",0.988
same,normalized growth,"S. cerevisiae deletion strains, locus YLR370C, strain arc18, hits give low values",1
same,normalized growth,"S. cerevisiae deletion strains, locus YLR371W, strain rom2, hits give low values",1.02
same,normalized growth,"S. cerevisiae deletion strains, locus YLR384C, strain iki3, hits give low values",0.997
same,normalized growth,"S. cerevisiae deletion strains, locus YLR418C, strain cdc73, hits give low values",0.934
same,normalized growth,"S. cerevisiae deletion strains, locus YML016C, strain PPZ1, hits give low values",1.01
same,normalized growth,"S. cerevisiae deletion strains, locus YML032C, strain rad52, hits give low values",0.967
same,normalized growth,"S. cerevisiae deletion strains, locus YML120C, strain ndi1, hits give low values",1.02
same,normalized growth,"S. cerevisiae deletion strains, locus YML124C, strain tub3, hits give low values",1.03
same,normalized growth,"S. cerevisiae deletion strains, locus YMR058W, strain fet3, hits give low values",0.979
same,normalized growth,"S. cerevisiae deletion strains, locus YMR078C, strain ctf18, hits give low values",1.03
same,normalized growth,"S. cerevisiae deletion strains, locus YMR125W, strain sto1, hits give low values",0.977
same,normalized growth,"S. cerevisiae deletion strains, locus YMR129W, hits give low values",0.99
same,normalized growth,"S. cerevisiae deletion strains, locus YMR205C, strain PFK2, hits give low values",1
same,normalized growth,"S. cerevisiae deletion strains, locus YMR223W, strain ubp8, hits give low values",1
same,normalized growth,"S. cerevisiae deletion strains, locus YMR231W, strain pep5, hits give low values",0.962
same,normalized growth,"S. cerevisiae deletion strains, locus YMR263W, strain SAP30, hits give low values",0.991
same,normalized growth,"S. cerevisiae deletion strains, locus YMR307W, strain GAS1, hits give low values",0.791
same,normalized growth,"S. cerevisiae deletion strains, locus YNL067W, strain RPL9B, hits give low values",0.966
same,normalized growth,"S. cerevisiae deletion strains, locus YNL071W, strain lat1, hits give low values",0.961
same,normalized growth,"S. cerevisiae deletion strains, locus YNL128W, strain TEP1, hits give low values",1.01
same,normalized growth,"S. cerevisiae deletion strains, locus YNL153C, strain GIM3, hits give low values",0.956
same,normalized growth,"S. cerevisiae deletion strains, locus YNL209W, strain ssb2, hits give low values",0.988
same,normalized growth,"S. cerevisiae deletion strains, locus YNL233W, strain BNI4, hits give low values",0.94
same,normalized growth,"S. cerevisiae deletion strains, locus YNL248C, strain rpa49, hits give low values",0.956
same,normalized growth,"S. cerevisiae deletion strains, locus YNL250W, strain rad50, hits give low values",1.04
same,normalized growth,"S. cerevisiae deletion strains, locus YNL271C, strain bni1, hits give low values",1.04
same,normalized growth,"S. cerevisiae deletion strains, locus YNL298W, strain CLA4, hits give low values",1.03
same,normalized growth,"S. cerevisiae deletion strains, locus YNL307C, strain MCK1, hits give low values",0.96
same,normalized growth,"S. cerevisiae deletion strains, locus YNL322C, strain KRE1 (second series), hits give low values",0.993
same,normalized growth,"S. cerevisiae deletion strains, locus YNL322C, strain KRE1, hits give low values",0.996
same,normalized growth,"S. cerevisiae deletion strains, locus YNR049C, strain mso1, hits give low values",0.989
same,normalized growth,"S. cerevisiae deletion strains, locus YNR052C, strain pop2, hits give low values",1.02
same,normalized growth,"S. cerevisiae deletion strains, locus YOL012C, strain htz1",0.741
same,normalized growth,"S. cerevisiae deletion strains, locus YOL147C, strain pex11, hits give low values",1.03
same,normalized growth,"S. cerevisiae deletion strains, locus YOR001W, strain rrp6, hits give low values",0.992
same,normalized growth,"S. cerevisiae deletion strains, locus YOR061W, strain CKA2, hits give low values",1.01
same,normalized growth,"S. cerevisiae deletion strains, locus YOR069W, strain VPS5, hits give low values",1.01
same,normalized growth,"S. cerevisiae deletion strains, locus YOR070C, strain gyp1, hits give low values",0.975
same,normalized growth,"S. cerevisiae deletion strains, locus YOR080W, strain dia2, hits give low values",0.998
same,normalized growth,"S. cerevisiae deletion strains, locus YOR083W, strain WHI5, hits give low values",0.974
same,normalized growth,"S. cerevisiae deletion strains, locus YOR106W, strain vam3, hits give low values",0.995
same,normalized growth,"S. cerevisiae deletion strains, locus YOR136W, strain idh2, hits give low values",1.01
same,normalized growth,"S. cerevisiae deletion strains, locus YOR144C, strain elg1, hits give low values",1.03
same,normalized growth,"S. cerevisiae deletion strains, locus YOR184W, strain ser1, hits give low values",0.984
same,normalized growth,"S. cerevisiae deletion strains, locus YOR265W, strain rbl2, hits give low values",1.01
same,normalized growth,"S. cerevisiae deletion strains, locus YOR270C, strain vph1, hits give low values",0.986
same,normalized growth,"S. cerevisiae deletion strains, locus YOR290C, strain snf2, hits give low values",0.995
same,normalized growth,"S. cerevisiae deletion strains, locus YOR316C, strain cot1, hits give low values",1.04
same,normalized growth,"S. cerevisiae deletion strains, locus YPL051W, strain arl3, hits give low values",0.962
same,normalized growth,"S. cerevisiae deletion strains, locus YPL078C, strain atp4, hits give low values",1.02
same,normalized growth,"S. cerevisiae deletion strains, locus YPL106C, strain sse1, hits give low values",0.991
same,normalized growth,"S. cerevisiae deletion strains, locus YPL240C, strain hsp82, hits give low values",0.999
same,normalized growth,"S. cerevisiae deletion strains, locus YPL241C, strain CIN2, hits give low values",1.02
same,normalized growth,"S. cerevisiae deletion strains, locus YPR119W, strain clb2, hits give low values",1.01
same,normalized growth,"S. cerevisiae deletion strains, locus YPR141C, strain kar3, hits give low values",1.03
same,normalized growth,"S. cerevisiae deletion strains, locus YPR163C, strain tif3, hits give low values",0.974
same,normalized growth,"S. cerevisiae deletion strains, locus YPR167C, strain met16, hits give low values",1.03
same,normalized growth,"S. cerevisiae deletion strains, strain wtn01, hits give low values",0.995
same,normalized growth,"S. cerevisiae strains, strain wild type, hits give low values",0.925
